The list is not random: actives were taken first. Their share in the collection is about 4.6%.
TRHR PAM – qHTS for Small Molecule Agonists and Allosteric Enhancers of Human TRH Receptor: Primary Screen for Enhancers; TRHR cells, fluo-8 calcium fluorescence, EC20 TRH enhancement; enhancement, % at 2 µM; hit rate 0.66% among 360,000; in the data active means enhancement above about 30%; further: 0% is about no effect
Target sequence (P34981 whole entry, looked up): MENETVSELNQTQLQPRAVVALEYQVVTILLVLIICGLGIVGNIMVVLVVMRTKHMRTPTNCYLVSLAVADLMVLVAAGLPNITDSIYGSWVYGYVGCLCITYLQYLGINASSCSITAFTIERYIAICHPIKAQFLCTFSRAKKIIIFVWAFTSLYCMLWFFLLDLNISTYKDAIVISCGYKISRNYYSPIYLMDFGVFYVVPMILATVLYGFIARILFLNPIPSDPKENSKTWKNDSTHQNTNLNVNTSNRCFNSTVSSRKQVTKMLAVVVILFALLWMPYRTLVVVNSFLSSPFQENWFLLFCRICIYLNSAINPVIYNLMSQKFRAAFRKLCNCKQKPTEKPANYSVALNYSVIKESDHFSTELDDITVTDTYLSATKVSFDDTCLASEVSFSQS
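TRHR-expressing cells loaded with fluo-8 calcium dye were read kinetically (ex 480/em 530) during compound addition, then stimulated with an EC20 of TRH (10 nM final). Enhancement of the Gq-mediated intracellular calcium response was scored.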
D1 antag – Antagonist of Human D 1 Dopamine Receptor: qHTS; D(1A) dopamine receptor (Homo sapiens), P21728; HEK293 TREx D1 cells, calcium flux, dopamine EC80; hits give low values; activity change, negative = inhibition, % at 10 µM; hit rate 3.2% among 360,000; AID 504652, 2011; in the data active means activity change below about -30%; further: on the % scale 0 is the no-effect control and ±100 the full control effect
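Allosteric or orthosteric antagonism assessed as attenuation of the calcium response to EC80 dopamine, added 180 s after compound, in induced HEK293 Trex D1 cells loaded with no-wash calcium dye.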
D1 PAM – Potentiators of Human D1 Dopamine Receptor: qHTS; hit rate 0.036% among 360,000; HEK293 TREx D1 cells, calcium flux, dopamine EC20 potentiation; potentiation, % at 10 µM; D(1A) dopamine receptor (Homo sapiens), P21728; in the data active means potentiation above about 30%; further: 0% is about no effect
D1 agonist – Allosteric Agonists of the Human D1 Dopamine Receptor: qHTS; HEK293 T-REx D1 cells, calcium flux, agonist mode; hit rate 1% among 360,000; AID 504660, 2011; activation, % at 2 µM; further: 0% is about no effect
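Inducible HEK293 T-REx D1 cells, force-coupled to calcium signalling, were plated at 4000 cells/well with tetracycline and held overnight at 30 C. After no-wash calcium dye loading, compound-evoked calcium rise over 180 s flagged agonists.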
TRHR agonist – qHTS for Small Molecule Agonists and Allosteric Enhancers of Human TRH Receptor: Primary Screen for Agonists. AID 493084, 2011. hit rate 0.18% among 360,000. activation, % at 2 µM. TRHR cells, calcium flux fluo-8, FDSS agonist mode; further: 0% is about no effect
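Read-out: compound-evoked intracellular calcium rise in TRHR cells, fluo-8 dye, kinetic FDSS fluorescence at 1 s/cycle following a 10-cycle baseline. Cells cultured overnight before dye loading (30 min–1.5 h, RT).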
* marks the source's active call; other numbers are inactive results. Unless noted, no stated cut-off is given here; in the data, active means activation above about 30%; inactive means the rest.

SMILES	TRHR PAM	D1 antag	D1 PAM	D1 agonist	TRHR agonist
CCCc1cc(=O)[nH]c(Nc2ccc(OCC)cc2)n1	-6.1	-83.8*	3.8	8.5	-0.3
CCOC(=O)N1CCC(NS(=O)(=O)c2ccccc2)CC1	-0.7	6.7	-3.2	6.9	-0.7
Cc1ccc2nc3c(c(Nc4ccccc4)c2c1)CCC3	4.7	-11.3	-5.3	1.1	-0.9
O=C(CSc1ccccc1)NNC(=O)c1ccncc1	31.6*	4.0	1.0	4.8	-0.1
CCCCSC1=N/C(=C/c2ccsc2)C(=O)N1c1ccccc1	-8.3	-44.9*	-12.6	16.2	1.7
CCOc1cccc(C(=O)NC(=S)Nc2ccc(N3CCN(CC)CC3)cc2)c1	1.1	-44.4*	-12.7	18.7	-0.1
O=C(CCc1nnc2ccc(NCc3ccccc3)nn12)NCC1CCN(C2CCCC2)C1 (stereo not given)	-1.5	-83.9*	-5.8	0.2	0.2
COc1ccccc1N1CCN(CCCNC(=O)c2cnn(-c3cccc(Cl)c3)c2C2CCN(C(=O)OC(C)(C)C)CC2)CC1	11.8	-31.5*	-5.0	10.4	0.6
CCn1c(Cc2ccc(OC)cc2)nnc1SCC(=O)Nc1nc2ccccc2s1	-6.6	-31.3*	-8.2	4.1	-0.5
Cc1ccc(C(=O)Nc2c(C(=O)Nc3ccc(C)c(C)c3)sc3nc(C)cc(C)c23)cc1	-6.7	4.2	-4.2	-0.9	0.4
NCCCC[C@@H]1NC(=O)[C@H](CCC(=O)O)NC(=O)c2cc([N+](=O)[O-])cc(I)c2SC[C@@H](C(=O)NCC(N)=O)NC1=O	10.4	-44.3*	-5.3	-1.4	-0.1
N#Cc1ccccc1CSc1ccc(-c2nc3ccccc3[nH]2)cn1	-6.1	-35.2*	-5.8	15.2	0.0
CSC1=NC2C(N1)N(C)C(=O)N2C (stereo not given)	38.6*	13.6	3.9	4.0	0.0
CC(NC(=O)c1ccc(Br)o1)C1CCCO1 (stereo not given)	-6.5	-30.6*	-10.1	0.2	-0.4
CC1(c2cccc(Br)c2)NC(=O)N(CC(=O)NCC2CCCO2)C1=O (stereo not given)	19.2	-0.4	0.6	2.5	-0.5
Cc1cc(C)cc(NC(=O)C(NCCN2CCOCC2)c2ccccc2)c1 (stereo not given)	-0.5	-53.6*	-6.6	6.2	0.1
COc1cccc(-c2nc(CS(=O)(=O)CC(=O)NCc3cccc(Cl)c3)c(C)o2)c1	3.0	6.7	-0.8	5.2	0.5
O=C(CSC(=S)N1CCOCC1)Nc1ncc2c(n1)CCCC2=O	-5.4	-5.2	-3.6	0.4	0.3
COc1ccc(N2CCN(S(=O)(=O)c3ccc4c(c3)NC(=O)C(C)S4)CC2)cc1 (stereo not given)	-3.1	-37.9*	1.6	14.2	1.2
CCOC(=O)/C(C(=Nc1ccccc1)Nc1ccccc1)=C(\C)O	-3.5	-6.1	-4.8	2.8	-0.5
Nc1c(C(O)(C(F)(F)F)C(F)(F)F)cc(C(O)(C(F)(F)F)C(F)(F)F)c2ccccc12	1.6	-29.7	4.5	39.8*	2.1
Cc1ccc2c(c1)cc(C(=O)NCc1ccc(F)cc1)n2C	-1.4	7.2	-0.6	-2.1	-0.6
COc1ccc(Nc2nc(N)c3ccccc3n2)c(OC)c1	1.2	-37.4*	-6.8	1.1	-1.0
O=C(NC(Cc1ccccc1)C(=O)O)C1CCN(S(=O)(=O)c2ccccc2C(F)(F)F)CC1 (stereo not given)	4.2	1.9	-1.4	4.2	-2.6
O=S(=O)(Nc1cccc2ccccc12)c1cccc2ccccc12	-1.9	-43.2*	-6.5	3.0	-0.4
SMILES	TRHR PAM	D1 antag	D1 PAM	D1 agonist	TRHR agonist
COc1cccc(/C=N/N2CCOCC2)c1O	0.2	11.0	-2.4	1.6	0.3
COc1ccc(NS(=O)(=O)c2ccc3c(c2)CCN3C(=O)C2CC2)cc1OC	-4.7	-32.8*	-2.9	16.7	-0.4
N#CC1=C2SCN(C3CCCCC3)CN2C(=O)CC1c1ccc(Cl)cc1 (stereo not given)	-0.4	-60.2*	-0.8	-0.2	-0.4
Cc1cccc(N2CCN(C(=O)c3cc4ccccc4oc3=O)CC2)c1C	-1.5	-75.5*	-9.7	3.9	-0.5
O=C(Nc1ccccc1C(=O)N1CCCC1)c1ccc(Cl)cc1Cl	-6.2	-29.2	-5.8	1.0	0.5
Cc1cccc(C(=O)OCC(=O)NCC2COc3ccccc3O2)c1 (stereo not given)	-8.4	-0.4	-1.9	0.2	-0.7
CCCCOC(=O)c1ccc(NC(=O)Cc2coc3c(C)c(C)ccc23)cc1	-2.1	0.8	-1.9	24.0	4.5
CCOC(=O)C1=C(CN2CCN(c3cccc(OC)c3)CC2)NC(=O)NC1c1ccc(OC)cc1 (stereo not given)	-3.0	17.3	3.5	-1.1	-0.5
Cc1ccc(Cl)cc1NC(=O)Cn1c(=O)n(CCCS(=O)(=O)C2CCCCC2)c(=O)c2ccccc21	-9.8	20.2	-3.0	2.1	-0.1
CCC(=O)NCCSc1c[nH]c2ccccc12	0.5	-16.5	-4.8	-0.2	-0.1
Cc1cccc(CCNC(=O)C2CCC(CNS(=O)(=O)c3c(C)cc(C)cc3C)CC2)c1 (stereo not given)	1.1	-6.4	1.0	9.2	0.1
Cc1ccc(CNC(=O)c2ccc(OCC3CCCO3)cc2)cc1 (stereo not given)	6.2	-70.7*	-5.8	2.0	-0.4
Nc1nc(-c2ccccc2)c(-c2ccc([N+](=O)[O-])cc2)s1	7.7	-4.0	-3.6	71.3*	21.5
Cc1cccc(-c2noc(-c3ccccc3OCC(=O)Nc3ccccc3[N+](=O)[O-])n2)c1	4.4	5.1	-3.0	2.1	-0.6
COc1ccc(OCCCC(=O)N2CCCc3ccccc32)cc1	-4.2	-33.5*	-8.1	4.5	-1.2
Cc1ccc(C(=O)COC(=O)CCS(=O)(=O)c2ccccc2)cc1[N+](=O)[O-]	1.0	-3.4	-7.2	1.2	-0.8
COc1cc(C(c2nnnn2C2CCCC2)N2CCc3ccccc3C2)ccc1O (stereo not given)	3.1	2.5	-0.9	-0.3	-0.2
Brc1ccc(-c2noc(COc3ccc4ccccc4c3)n2)o1	14.5	-52.4*	-6.5	27.1	-0.3
Cc1c(C(C)(C)C)s/c(=N/S(=O)(=O)c2ccccc2)n1C	3.0	-35.1*	-8.9	0.2	0.1
COc1ccc(S(=O)(=O)NCc2ccccn2)cc1OC	-2.2	-5.4	-7.0	5.2	0.1
CC(C)CCOCC(=O)Oc1ccccc1C(=O)O	30.0*	-10.0	-1.4	3.3	0.5
Cc1ccc(C)c(Nc2nc(-c3ccccc3)c3cc(Br)ccc3n2)c1	-6.3	5.1	2.8	5.0	1.0
COC(=O)c1ccccc1SC1CC(=O)N(c2ccccc2)C1=O (stereo not given)	-0.9	-15.4	-1.5	1.4	-0.5

Screening data deposited in PubChem BioAssay by National Center for Advancing Translational Sciences (NCATS).
